High-throughput results deposited in PubChem BioAssay by National Center for Advancing Translational Sciences (NCATS).
SMN2 splice up – qHTS Assay for Enhancers of SMN2 Splice Variant Expression; Potency, µM (doses to about 46.1 µM), most hits filed as activators; HEK293 SMN2-luciferase splicing reporter, luminescence, 30-36 h; hit rate 2.8% among 210,000; AID 1458, 2008; note: nearly all actives have a fitted effect of over 55% in size
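HEK293 cells carry an SMN2 minigene-luciferase reporter in which exon 7 inclusion puts luciferase in frame. Cells were seeded at 2000 cells/well, attached for 10-12 hours, then exposed to compounds for 30-36 hours at 37C before ONE-Glo luminescence.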
Rab9 promoter act – qHTS Assay for Rab9 Promoter Activators | hit rate 2.8% among 320,000 | Huh7 Rab9 promoter-luciferase reporter, luminescence, 24 h | Potency, µM (highest dose often 9.22 µM), most hits filed as activators | AID 485297, 2010; note: nearly all actives have a fitted effect of over 60% in size
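Using Huh7 cells stably transfected with Rab9 promoter–luciferase, compounds were incubated 24 h at 37 °C, 5% CO2; luciferase luminescence was read 10 min after reagent addition.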
ELG1 repair inh – qHTS screen for small molecules that inhibit ELG1-dependent DNA repair in human embryonic kidney (HEK293T) cells expressing luciferase-tagged ELG1. hit rate 2.3% among 330,000. Potency, µM (highest dose often 46.1 µM), hits mostly inhibitors. HEK293T ELG1-luciferase reporter, luminescence, 16 h; DNA damage induced by 5-fluorouridine. AID 504467, 2011; note: nearly all actives have a fitted effect of over 55% in size
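In this reporter screen, reduction of luminescence relative to DMSO vehicle indicated activity. Compounds and 5-fluorouridine were added together to 2,000 cells per well, incubated for 16 hr at 37 °C, then developed with ONE-Glo.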
FLuc modulator – qHTS profiling assay for firefly luciferase inhibitor/activator using purifed enzyme and Km concentrations of substrates (counterscreen for miR-21 project); Luciferin 4-monooxygenase (Photinus pyralis), P08659; purified FLuc, Km substrates, luminescence inhibition; Potency, µM (titrated, usually from 57.5 µM), usual class: inhibitors; hit rate 6.9% among 360,000; note: nearly all actives have a fitted effect of over 55% in size
Target sequence (P08659 whole entry, looked up): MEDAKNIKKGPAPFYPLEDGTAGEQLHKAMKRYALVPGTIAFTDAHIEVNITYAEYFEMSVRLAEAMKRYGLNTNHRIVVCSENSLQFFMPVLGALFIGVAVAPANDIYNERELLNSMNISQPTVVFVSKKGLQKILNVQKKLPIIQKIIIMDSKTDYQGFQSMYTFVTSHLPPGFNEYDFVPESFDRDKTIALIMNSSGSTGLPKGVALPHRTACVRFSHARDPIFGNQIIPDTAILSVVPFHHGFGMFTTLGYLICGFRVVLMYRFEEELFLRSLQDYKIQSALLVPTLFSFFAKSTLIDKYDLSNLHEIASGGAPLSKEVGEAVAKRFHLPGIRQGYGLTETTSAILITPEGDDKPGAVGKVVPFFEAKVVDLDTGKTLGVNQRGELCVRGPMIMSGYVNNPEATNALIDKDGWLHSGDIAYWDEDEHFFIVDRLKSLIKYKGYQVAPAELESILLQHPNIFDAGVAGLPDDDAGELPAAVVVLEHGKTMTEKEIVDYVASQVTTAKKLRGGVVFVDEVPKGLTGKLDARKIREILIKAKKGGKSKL
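Biochemical qHTS of compounds, final roughly 60 µM downward over six points, against 10 nM purified firefly luciferase using Km concentrations of substrates (10 uM D-luciferin, 10 uM ATP) in Tris acetate pH 7.5 buffer; luminescence output.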
NPC1 prom act – qHTS Assay for NPC1 Promoter Activators. Huh7 NPC1 promoter luciferase reporter, 24 h. Potency, µM (doses to about 9.22 µM), actives largely listed as activators. hit rate 2.4% among 320,000; note: nearly all actives have a fitted effect of over 60% in size
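Cells: Huh7 expressing luciferase under the NPC1 promoter, 1500/well. Seeded 2 h, compound added, incubated 24 h at 37 °C. Luciferase reagent, 10 min ambient, then luminescence.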
ELG1 genotoxic – qHTS screen for small molecules that induce genotoxicity in human embryonic kidney (HEK293T) cells expressing luciferase-tagged ELG1; HEK293T ELG1-luciferase reporter, luminescence, 16 h; Potency, µM (series often up to 46 µM), usual class: activators; hit rate 1.3% among 330,000; AID 504466, 2011; note: nearly all actives have a fitted effect of over 60% in size
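Cells (2,000/well) expressing the ELG1-luciferase fusion are dosed by pin tool and kept 16 hr at 37 °C, 5% CO2. Signal comes from ONE-Glo luciferase reagent after 30 min at room temperature.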
Hits are given with their value; ! = not confirmed by another sample. Most compounds without a hit are left out; they make up all but 9.2% or so of the library. Calls come from the whole dose curve; as a rule, active = well fitted curve in the direction sought with a large enough effect; inconclusive = small, poorly fitted or top-dose-only effect, or another doubt; inactive = no such curve, though single readings can be large; an effect the other way counts as inactive or inconclusive.

CCN(c1ccccc1)S(=O)(=O)c1nnc(NC(=O)c2ccco2)s1 was read as Rab9 promoter act inactive, ELG1 repair inh inactive, FLuc modulator 0.21µM!, NPC1 prom act inactive and ELG1 genotoxic inactive.
Screening O=C1C=C(c2ccc3cc[nH]c3c2)C[C@@H](c2ccc3c(c2)OCO3)C1 returned Rab9 promoter act inactive, ELG1 repair inh inconclusive, FLuc modulator inactive, NPC1 prom act inactive and ELG1 genotoxic inactive.
`COc1ccc2cc(-c3ccccc3F)ncc2c1` gave Rab9 promoter act inconclusive, ELG1 repair inh inconclusive, FLuc modulator 0.95µM, NPC1 prom act 1.4µM and ELG1 genotoxic inconclusive.
`O=C(Oc1c(CN2CCOCC2)cc(Cl)c2cccnc12)c1ccccc1F` gave SMN2 splice up inactive, Rab9 promoter act inactive, ELG1 repair inh 10µM, FLuc modulator inactive, NPC1 prom act inactive and ELG1 genotoxic inactive.
Screening COc1ccc(CCn2c(N)c(C#N)c3nc4ccccc4nc32)cc1OC returned SMN2 splice up inactive, Rab9 promoter act inactive, ELG1 repair inh 23.1µM, FLuc modulator inactive, NPC1 prom act inactive and ELG1 genotoxic inactive.
Screening CCc1ccccc1NC(=O)c1ncoc1-c1ccco1 returned FLuc modulator inactive.
Cc1cccc(NC(=O)c2cc(NC(=O)c3ccco3)ccc2Cl)n1 was read as SMN2 splice up inactive, Rab9 promoter act inactive, ELG1 repair inh 12µM, FLuc modulator inconclusive, NPC1 prom act inactive and ELG1 genotoxic inactive.
`COC(=O)c1ccc(-c2nc(-c3cccs3)no2)cc1` gave SMN2 splice up inactive, Rab9 promoter act inconclusive, ELG1 repair inh inconclusive, FLuc modulator 0.15µM, NPC1 prom act 0.32µM and ELG1 genotoxic 0.37µM.
C[C@@H](NC(=O)c1coc(=O)c(Br)c1)c1ccccc1 was read as SMN2 splice up 13µM, Rab9 promoter act inactive, ELG1 repair inh inconclusive, FLuc modulator inactive, NPC1 prom act inactive and ELG1 genotoxic 21µM.
`NC(=O)c1ccsc1NC(=O)COC(=O)C1CC2CCCC(C1)C2=O` (centres undefined) gave Rab9 promoter act inactive, ELG1 repair inh inactive, FLuc modulator inconclusive, NPC1 prom act inactive and ELG1 genotoxic inactive.
Cc1cccc(Oc2nc3c(c(=O)n(C)c(=O)n3C)n2Cc2ccccc2)c1C was read as SMN2 splice up inactive and FLuc modulator inactive.
`N#CCCn1c(=O)c(-c2cccs2)nc2cnc(Oc3cccc(Cl)c3)nc21` gave SMN2 splice up inactive.
`O=c1sc2ccccc2n1COc1ccccc1` gave SMN2 splice up inactive, Rab9 promoter act inactive, ELG1 repair inh inactive, FLuc modulator inactive, NPC1 prom act inactive and ELG1 genotoxic inactive.
For CSc1ncc(-c2ccccc2)cn1 the results were SMN2 splice up inactive, Rab9 promoter act inactive, ELG1 repair inh inactive, FLuc modulator inconclusive, NPC1 prom act inactive and ELG1 genotoxic inactive.
For COc1ccc(CNC(=O)CSc2nnc(NC(=O)c3ccccc3F)s2)cc1 the results were Rab9 promoter act 2.24µM, ELG1 repair inh inconclusive, FLuc modulator 10.7µM, NPC1 prom act 3.16µM and ELG1 genotoxic inconclusive.
For Cc1noc(C)c1COC(=O)c1cccc(S(=O)(=O)N2c3ccccc3CC2C)c1 (centres undefined) the results were SMN2 splice up inactive, Rab9 promoter act inactive, ELG1 repair inh 18.4µM, FLuc modulator inactive, NPC1 prom act inactive and ELG1 genotoxic inactive.
Screening CC(C)C(=O)NC(=S)Nc1sc2c(c1C(N)=O)CCCC2 returned SMN2 splice up inconclusive, Rab9 promoter act inconclusive, ELG1 repair inh inconclusive, FLuc modulator 9.5µM, NPC1 prom act inconclusive and ELG1 genotoxic inconclusive.
COc1cccc(NC(=O)Nc2nnc(Cc3ccccc3)s2)c1 was read as Rab9 promoter act inactive, ELG1 repair inh inactive, FLuc modulator inactive, NPC1 prom act inactive and ELG1 genotoxic inactive.
`CCc1ccc(NC(=O)c2cnn(-c3ccccc3)c2C)cc1` gave SMN2 splice up 5.62µM, Rab9 promoter act 0.562µM, ELG1 repair inh inconclusive, FLuc modulator 0.675µM, NPC1 prom act 0.501µM and ELG1 genotoxic inconclusive.
Cc1nc2ccccn2c1-c1nnco1 was read as SMN2 splice up inactive, Rab9 promoter act inactive, ELG1 repair inh inactive, FLuc modulator inactive, NPC1 prom act inactive and ELG1 genotoxic inactive.
For Nc1nc2ccccc2n1C(=O)CCc1ccccc1 the results were SMN2 splice up 10µM, Rab9 promoter act inconclusive, ELG1 repair inh inconclusive, FLuc modulator inconclusive, NPC1 prom act inconclusive and ELG1 genotoxic 2.3µM.
For O=C(O)c1ccccc1OCc1ccccc1Br the results were SMN2 splice up inactive, Rab9 promoter act inactive, ELG1 repair inh inactive, FLuc modulator inactive, NPC1 prom act inactive and ELG1 genotoxic inactive.
Screening Cc1noc(/C=C/Nc2ccc(F)cc2F)c1[N+](=O)[O-] returned SMN2 splice up 4µM, Rab9 promoter act 1.4µM, ELG1 repair inh inconclusive, FLuc modulator 2.1µM, NPC1 prom act inconclusive and ELG1 genotoxic 16µM.
O=C(Nc1nc2c(F)cc(F)cc2s1)c1ccco1 was read as Rab9 promoter act 0.45µM, ELG1 repair inh inconclusive, FLuc modulator 4.8µM, NPC1 prom act 0.71µM and ELG1 genotoxic inconclusive.
`O=C(COC(=O)c1ccco1)Nc1nc2c(F)c(F)c(F)cc2s1` gave Rab9 promoter act inactive, ELG1 repair inh inactive, FLuc modulator inactive, NPC1 prom act inactive and ELG1 genotoxic inactive.
`Cc1ccc(-c2cc(Cc3ccccc3)c(=O)[nH]n2)cc1` gave Rab9 promoter act inactive, ELG1 repair inh inactive, FLuc modulator inactive, NPC1 prom act inactive and ELG1 genotoxic inactive.
O=C(Cn1ccc2cc(S(=O)(=O)N3CCCC3)ccc21)NCCc1ccccc1 was read as Rab9 promoter act inactive, ELG1 repair inh inactive, FLuc modulator inactive, NPC1 prom act inactive and ELG1 genotoxic inactive.
Screening CCc1ccc(C(=O)NNC(=O)CN2C(=O)NC(CC)(c3ccccc3)C2=O)cc1 (centres undefined) returned Rab9 promoter act inactive, ELG1 repair inh inactive, FLuc modulator 17µM, NPC1 prom act inactive and ELG1 genotoxic inactive.
CCn1ccc(C(=O)N2CCOCC2)n1 was read as SMN2 splice up inactive, Rab9 promoter act inactive, ELG1 repair inh inactive, FLuc modulator inactive, NPC1 prom act inactive and ELG1 genotoxic inactive.
For CCCN1C(=O)S/C(=C\c2ccc(N3CCOCC3)cc2C)C1=O the results were SMN2 splice up inactive, Rab9 promoter act 2.2µM, ELG1 repair inh inconclusive, FLuc modulator 5.4µM, NPC1 prom act 2µM and ELG1 genotoxic inconclusive.
